Experimental data taken from the supplement of paper PMC11732987, “Enantioselective OTUD7B fragment discovery through chemoproteomics screening and high-throughput optimisation” (Communications Chemistry, 2025).

Legend:
Experiment in all cases: log2 ratio of Biotin-Ahx-Ub-VS probe labelling (fragment/DMSO); higher = less target engagement (more negative = stronger competition), active = hit call of the paper (q ≤ 0.05, log2 ratio ≤ -1)
Conditions in all cases: compound concentration: 200 uM; treatment time: 3 h
USP9X = USP9X (UniProt Q93008)
Outline: (§1)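 Fragment (200 µM) or vehicle was incubated for 3 h with triplicate HEK293T lysate samples of 495 µg, which were then treated with Biotin-Ahx-Ub-VS at 0.5 µM final for 1 h. Labelled DUBs were enriched on NeutrAvidin, digested with LysC and trypsin, and analysed by diaPASEF LC-MS/MS. Values are average log2 fragment/vehicle ratios from an unpaired t-test on global-median-normalised Spectronaut label-free quantities, using proteins with ≥2 unique peptides.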

UniProt O00487 = target: UniProt O00487
Outline: as §1

UniProt O00507 = target: UniProt O00507
Outline: as §1

UniProt P51784 = target: UniProt P51784
Outline: as §1

UniProt Q5T2D3 = target: T1, UniProt Q5T2D3
T1 sequence (whole entry): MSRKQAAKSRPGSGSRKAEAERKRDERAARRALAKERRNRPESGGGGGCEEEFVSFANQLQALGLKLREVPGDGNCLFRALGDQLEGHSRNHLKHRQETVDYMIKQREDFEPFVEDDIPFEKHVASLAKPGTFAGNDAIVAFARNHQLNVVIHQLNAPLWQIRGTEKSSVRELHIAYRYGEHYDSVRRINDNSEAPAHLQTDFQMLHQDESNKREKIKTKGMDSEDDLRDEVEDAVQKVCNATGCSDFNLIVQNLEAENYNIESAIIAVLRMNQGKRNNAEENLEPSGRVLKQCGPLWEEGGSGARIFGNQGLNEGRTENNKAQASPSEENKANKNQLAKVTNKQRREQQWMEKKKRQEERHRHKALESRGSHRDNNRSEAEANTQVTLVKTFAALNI
Outline: as §1

UniProt Q8TE49 = target: T2, UniProt Q8TE49
T2 sequence (whole entry): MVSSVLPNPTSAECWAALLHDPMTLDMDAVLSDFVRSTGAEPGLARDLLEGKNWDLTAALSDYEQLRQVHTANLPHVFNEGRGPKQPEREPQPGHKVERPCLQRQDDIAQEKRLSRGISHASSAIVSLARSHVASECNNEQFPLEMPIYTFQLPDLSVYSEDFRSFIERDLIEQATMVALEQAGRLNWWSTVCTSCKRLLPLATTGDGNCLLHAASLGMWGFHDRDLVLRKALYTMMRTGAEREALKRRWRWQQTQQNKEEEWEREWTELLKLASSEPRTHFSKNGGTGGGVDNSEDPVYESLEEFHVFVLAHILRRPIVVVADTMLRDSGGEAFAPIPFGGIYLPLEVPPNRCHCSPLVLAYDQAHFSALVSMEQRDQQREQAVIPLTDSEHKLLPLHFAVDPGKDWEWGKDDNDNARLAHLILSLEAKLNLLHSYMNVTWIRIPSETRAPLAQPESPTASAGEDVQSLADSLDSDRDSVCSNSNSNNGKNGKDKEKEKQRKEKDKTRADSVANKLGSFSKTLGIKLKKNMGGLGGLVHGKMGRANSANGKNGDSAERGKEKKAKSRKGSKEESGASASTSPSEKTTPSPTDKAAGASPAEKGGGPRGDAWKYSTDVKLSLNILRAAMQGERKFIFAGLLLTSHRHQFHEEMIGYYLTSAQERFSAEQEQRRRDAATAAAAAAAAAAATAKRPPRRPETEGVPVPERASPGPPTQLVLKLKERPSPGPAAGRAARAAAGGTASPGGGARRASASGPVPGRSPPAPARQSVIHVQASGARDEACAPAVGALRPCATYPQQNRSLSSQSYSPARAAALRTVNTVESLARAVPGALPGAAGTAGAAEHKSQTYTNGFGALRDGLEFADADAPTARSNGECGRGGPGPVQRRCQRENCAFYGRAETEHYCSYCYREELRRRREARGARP
Outline: as §1

UniProt Q9P2H5 = target: T3, UniProt Q9P2H5
T3 sequence (whole entry): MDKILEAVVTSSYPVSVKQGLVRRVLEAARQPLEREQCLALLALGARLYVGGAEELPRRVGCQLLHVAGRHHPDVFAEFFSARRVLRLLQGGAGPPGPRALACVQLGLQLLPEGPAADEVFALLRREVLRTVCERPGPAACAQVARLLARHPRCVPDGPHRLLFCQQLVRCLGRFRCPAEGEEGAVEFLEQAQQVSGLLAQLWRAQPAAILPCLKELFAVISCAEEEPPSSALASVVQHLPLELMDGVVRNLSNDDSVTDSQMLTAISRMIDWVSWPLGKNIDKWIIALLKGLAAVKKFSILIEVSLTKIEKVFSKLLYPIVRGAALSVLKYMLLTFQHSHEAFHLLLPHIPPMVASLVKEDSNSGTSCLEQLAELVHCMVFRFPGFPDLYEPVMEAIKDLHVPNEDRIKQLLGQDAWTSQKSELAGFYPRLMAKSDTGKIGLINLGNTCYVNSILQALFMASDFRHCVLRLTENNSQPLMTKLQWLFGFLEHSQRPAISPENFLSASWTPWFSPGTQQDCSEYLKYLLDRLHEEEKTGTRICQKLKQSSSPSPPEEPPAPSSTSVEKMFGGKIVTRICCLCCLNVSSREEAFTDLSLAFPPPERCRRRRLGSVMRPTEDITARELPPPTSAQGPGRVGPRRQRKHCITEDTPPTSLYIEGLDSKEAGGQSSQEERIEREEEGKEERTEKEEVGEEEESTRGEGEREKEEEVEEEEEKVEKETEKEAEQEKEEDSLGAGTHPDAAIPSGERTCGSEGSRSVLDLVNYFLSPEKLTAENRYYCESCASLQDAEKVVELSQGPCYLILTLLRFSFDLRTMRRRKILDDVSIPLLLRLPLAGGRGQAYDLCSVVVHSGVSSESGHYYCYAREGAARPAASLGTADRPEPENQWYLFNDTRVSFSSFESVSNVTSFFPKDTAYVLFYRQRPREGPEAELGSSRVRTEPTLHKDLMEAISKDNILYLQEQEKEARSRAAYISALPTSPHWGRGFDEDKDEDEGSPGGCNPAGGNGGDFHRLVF
Outline: as §1

UniProt Q9UGI0 = target: T4, UniProt Q9UGI0
T4 sequence (whole entry): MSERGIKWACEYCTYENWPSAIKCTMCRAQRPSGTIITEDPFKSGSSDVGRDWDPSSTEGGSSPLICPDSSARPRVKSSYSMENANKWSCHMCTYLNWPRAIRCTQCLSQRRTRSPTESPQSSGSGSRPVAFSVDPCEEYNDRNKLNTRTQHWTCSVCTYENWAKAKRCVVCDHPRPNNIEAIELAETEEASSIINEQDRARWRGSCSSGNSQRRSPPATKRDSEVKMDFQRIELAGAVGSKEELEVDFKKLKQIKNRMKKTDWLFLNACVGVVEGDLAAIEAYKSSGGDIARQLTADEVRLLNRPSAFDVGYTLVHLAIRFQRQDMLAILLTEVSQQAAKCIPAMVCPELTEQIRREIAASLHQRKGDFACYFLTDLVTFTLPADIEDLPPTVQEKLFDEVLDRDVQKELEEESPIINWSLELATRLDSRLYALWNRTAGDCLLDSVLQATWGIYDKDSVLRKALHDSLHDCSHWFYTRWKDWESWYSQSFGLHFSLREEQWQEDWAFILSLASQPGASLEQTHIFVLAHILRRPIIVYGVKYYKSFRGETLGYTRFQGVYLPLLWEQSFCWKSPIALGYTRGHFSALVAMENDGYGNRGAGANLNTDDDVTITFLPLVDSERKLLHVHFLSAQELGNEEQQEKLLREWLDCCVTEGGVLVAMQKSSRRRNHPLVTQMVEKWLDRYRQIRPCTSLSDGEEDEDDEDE
Outline: as §1

YOD1 = target: T5, YOD1 (UniProt Q5VVQ6)
T5 sequence (whole entry): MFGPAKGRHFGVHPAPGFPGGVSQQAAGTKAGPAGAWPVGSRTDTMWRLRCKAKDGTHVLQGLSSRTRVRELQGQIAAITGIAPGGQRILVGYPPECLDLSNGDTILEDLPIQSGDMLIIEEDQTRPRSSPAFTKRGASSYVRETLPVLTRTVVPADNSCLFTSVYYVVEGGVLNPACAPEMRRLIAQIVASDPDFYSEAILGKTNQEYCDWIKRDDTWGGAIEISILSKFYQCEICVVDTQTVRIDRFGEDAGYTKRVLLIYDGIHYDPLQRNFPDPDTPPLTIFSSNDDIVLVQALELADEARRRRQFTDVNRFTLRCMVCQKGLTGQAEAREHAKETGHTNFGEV
Outline: as §1

Measured: log2 ratio of Biotin-Ahx-Ub-VS probe labelling

Chain of UniProt P51784 (P51784 whole entry): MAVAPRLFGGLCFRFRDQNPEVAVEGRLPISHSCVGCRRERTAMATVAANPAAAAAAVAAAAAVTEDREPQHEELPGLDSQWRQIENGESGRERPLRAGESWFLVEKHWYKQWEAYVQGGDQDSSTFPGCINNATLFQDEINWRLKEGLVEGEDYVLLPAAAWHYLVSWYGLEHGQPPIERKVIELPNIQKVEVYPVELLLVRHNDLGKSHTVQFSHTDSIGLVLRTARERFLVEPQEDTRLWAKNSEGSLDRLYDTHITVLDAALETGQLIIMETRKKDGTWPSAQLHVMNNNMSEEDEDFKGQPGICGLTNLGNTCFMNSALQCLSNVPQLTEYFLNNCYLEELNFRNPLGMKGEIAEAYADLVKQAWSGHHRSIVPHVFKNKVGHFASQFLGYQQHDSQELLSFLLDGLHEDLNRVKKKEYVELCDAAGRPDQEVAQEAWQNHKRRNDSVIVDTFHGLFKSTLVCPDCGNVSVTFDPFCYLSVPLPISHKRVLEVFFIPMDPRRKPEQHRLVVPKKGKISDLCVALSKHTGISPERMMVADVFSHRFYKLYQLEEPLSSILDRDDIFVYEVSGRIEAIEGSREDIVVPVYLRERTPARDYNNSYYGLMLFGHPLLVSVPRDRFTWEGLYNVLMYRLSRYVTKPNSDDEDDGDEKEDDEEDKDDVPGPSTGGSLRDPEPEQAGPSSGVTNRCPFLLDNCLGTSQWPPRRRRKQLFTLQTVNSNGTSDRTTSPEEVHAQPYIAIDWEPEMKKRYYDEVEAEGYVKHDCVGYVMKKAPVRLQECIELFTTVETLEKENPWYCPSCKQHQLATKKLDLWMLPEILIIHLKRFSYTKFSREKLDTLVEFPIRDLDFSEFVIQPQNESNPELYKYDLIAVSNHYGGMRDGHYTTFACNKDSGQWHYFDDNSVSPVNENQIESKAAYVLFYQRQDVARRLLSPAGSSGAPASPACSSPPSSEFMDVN
Chain of UniProt O00507 (O00507 whole entry): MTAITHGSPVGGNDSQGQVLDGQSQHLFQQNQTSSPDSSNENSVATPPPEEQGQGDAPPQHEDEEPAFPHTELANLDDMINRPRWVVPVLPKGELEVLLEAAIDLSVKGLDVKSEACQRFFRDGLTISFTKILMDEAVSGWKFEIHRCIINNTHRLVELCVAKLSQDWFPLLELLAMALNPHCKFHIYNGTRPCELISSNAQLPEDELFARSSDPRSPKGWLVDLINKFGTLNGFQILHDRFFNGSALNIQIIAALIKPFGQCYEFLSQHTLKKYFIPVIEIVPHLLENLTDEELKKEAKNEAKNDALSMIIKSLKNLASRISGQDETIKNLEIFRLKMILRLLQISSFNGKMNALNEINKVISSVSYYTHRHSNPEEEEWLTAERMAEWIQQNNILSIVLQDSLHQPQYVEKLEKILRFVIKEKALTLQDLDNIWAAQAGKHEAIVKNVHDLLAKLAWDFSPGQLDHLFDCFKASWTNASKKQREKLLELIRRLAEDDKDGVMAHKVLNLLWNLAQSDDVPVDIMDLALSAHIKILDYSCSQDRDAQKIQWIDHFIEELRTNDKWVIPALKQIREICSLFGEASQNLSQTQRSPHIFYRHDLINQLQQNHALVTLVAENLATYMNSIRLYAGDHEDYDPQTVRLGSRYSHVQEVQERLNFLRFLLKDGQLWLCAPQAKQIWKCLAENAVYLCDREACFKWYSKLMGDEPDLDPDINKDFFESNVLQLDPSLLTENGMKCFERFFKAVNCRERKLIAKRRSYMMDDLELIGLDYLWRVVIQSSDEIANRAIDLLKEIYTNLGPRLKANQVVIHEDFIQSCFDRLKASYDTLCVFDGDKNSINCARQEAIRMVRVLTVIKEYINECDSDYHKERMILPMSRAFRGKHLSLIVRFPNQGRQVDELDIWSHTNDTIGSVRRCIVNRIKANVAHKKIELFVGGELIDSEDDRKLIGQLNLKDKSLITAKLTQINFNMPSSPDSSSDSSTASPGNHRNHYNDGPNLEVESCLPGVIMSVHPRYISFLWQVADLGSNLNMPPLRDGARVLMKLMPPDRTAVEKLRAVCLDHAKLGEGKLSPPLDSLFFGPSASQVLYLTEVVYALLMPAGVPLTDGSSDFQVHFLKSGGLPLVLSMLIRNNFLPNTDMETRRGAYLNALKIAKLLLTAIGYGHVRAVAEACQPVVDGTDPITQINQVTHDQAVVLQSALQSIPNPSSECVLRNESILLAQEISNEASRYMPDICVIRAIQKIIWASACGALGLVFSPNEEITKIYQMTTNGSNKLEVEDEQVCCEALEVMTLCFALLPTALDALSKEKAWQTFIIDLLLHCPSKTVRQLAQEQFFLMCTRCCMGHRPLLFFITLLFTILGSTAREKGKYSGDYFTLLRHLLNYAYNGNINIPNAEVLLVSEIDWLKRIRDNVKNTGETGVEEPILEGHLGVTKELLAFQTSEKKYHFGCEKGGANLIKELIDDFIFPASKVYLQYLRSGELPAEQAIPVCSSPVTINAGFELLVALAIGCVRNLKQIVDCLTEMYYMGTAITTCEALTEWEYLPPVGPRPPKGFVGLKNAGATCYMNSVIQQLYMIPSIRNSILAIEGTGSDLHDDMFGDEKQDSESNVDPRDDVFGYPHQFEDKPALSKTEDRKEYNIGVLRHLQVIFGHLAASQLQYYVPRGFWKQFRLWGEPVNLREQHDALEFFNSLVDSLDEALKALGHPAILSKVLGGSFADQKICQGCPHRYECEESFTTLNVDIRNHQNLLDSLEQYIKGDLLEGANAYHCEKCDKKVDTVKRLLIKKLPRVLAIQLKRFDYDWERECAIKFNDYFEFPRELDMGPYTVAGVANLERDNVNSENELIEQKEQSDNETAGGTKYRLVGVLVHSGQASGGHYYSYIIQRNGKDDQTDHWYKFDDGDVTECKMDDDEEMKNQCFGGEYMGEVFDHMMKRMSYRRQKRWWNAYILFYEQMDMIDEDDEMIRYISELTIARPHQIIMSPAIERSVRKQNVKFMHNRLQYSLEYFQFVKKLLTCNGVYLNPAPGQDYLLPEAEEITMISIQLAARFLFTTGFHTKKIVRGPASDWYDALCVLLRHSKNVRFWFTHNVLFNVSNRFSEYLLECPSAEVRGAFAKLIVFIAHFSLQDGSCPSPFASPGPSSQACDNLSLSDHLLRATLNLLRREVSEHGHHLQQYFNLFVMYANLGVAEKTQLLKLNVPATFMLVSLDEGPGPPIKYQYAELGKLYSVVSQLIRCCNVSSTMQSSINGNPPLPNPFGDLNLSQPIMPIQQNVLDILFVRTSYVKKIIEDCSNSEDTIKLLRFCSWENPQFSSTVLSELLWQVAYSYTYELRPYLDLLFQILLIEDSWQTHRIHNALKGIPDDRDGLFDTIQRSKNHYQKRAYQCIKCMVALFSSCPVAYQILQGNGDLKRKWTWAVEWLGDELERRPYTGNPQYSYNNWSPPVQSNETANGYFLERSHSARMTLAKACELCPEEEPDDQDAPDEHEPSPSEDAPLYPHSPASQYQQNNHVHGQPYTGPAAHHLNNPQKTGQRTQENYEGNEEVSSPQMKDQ
Chain of UniProt O00487 (O00487 whole entry): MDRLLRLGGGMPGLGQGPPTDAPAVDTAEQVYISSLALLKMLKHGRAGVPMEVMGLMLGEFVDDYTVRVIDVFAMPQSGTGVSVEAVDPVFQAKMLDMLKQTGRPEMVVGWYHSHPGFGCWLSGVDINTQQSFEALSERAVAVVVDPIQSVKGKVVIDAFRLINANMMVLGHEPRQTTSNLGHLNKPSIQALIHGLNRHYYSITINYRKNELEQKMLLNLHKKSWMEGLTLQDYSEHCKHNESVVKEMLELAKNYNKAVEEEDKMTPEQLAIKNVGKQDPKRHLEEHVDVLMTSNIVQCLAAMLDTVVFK

N#Cc1cnn(-c2ccccc2)c1NC(=O)CCl
inactive: USP9X -0.317 | UniProt O00487 -0.0605 | UniProt O00507 -0.331 | UniProt P51784 -0.12 | UniProt Q5T2D3 -0.209 | UniProt Q9P2H5 -0.407 | YOD1 -0.327
active: UniProt Q8TE49 -1.4 | UniProt Q9UGI0 -1.04
